Bioassay records deposited in PubChem BioAssay by National Center for Advancing Translational Sciences (NCATS).
Only some compounds are listed: those with a hit (about 4.8% of all), similar ones and a draw of the others.
S2 tox: reduces viability in counter-screen for ATXN expression inhibitors | Potency, µM (doses to about 56.7 µM), usual class: cytotoxic | AID 651635 | S2 cells (HEK-293 line with an ATXN2-luciferase reporter) viability, CellTiter-Fluor protease fluorescence, 24 h | 0.49% of 400,000 active; note: potency is the fitted concentration of half-maximal effect; nearly all actives have a fitted effect of over 40% in size
USP2a inh: USP2a (human) protease inhibition; O75604; USP2 core, Ub-CHOP2 coupled fluorogenic reporter, 485/531; AID 463254; 0.01% of 330,000 active; Potency, µM (top dose mostly 38.3 µM), without a hit: top-dose activity change, negative = inhibition, hits mostly inhibitors;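 note: potency is the fitted concentration of half-maximal effect; plate controls were DMSO wells for no effect and full inhibition by NEM control for full effect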
Target sequence (O75604 whole entry, looked up): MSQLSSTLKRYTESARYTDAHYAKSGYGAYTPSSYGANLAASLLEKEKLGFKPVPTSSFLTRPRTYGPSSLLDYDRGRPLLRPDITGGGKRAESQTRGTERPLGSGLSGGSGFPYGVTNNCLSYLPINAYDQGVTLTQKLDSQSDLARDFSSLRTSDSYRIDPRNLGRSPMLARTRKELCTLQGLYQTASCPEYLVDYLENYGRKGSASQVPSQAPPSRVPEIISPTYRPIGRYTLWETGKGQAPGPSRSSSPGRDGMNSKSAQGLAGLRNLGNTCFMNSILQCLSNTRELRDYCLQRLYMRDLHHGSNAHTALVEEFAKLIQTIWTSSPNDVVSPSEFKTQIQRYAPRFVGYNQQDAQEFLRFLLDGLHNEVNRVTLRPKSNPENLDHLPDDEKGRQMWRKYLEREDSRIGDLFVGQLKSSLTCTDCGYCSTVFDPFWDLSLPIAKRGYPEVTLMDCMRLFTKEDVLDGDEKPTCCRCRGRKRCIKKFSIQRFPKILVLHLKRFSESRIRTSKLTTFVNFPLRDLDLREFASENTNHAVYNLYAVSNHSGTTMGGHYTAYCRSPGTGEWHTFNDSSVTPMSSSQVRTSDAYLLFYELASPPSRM
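USP2 core (10nM final) preincubated 30min RT with compound in 20mM Tris-HCl pH 8.0, 2mM CaCl2, 2mM beta-mercaptoethanol, 0.05% CHAPS; 25nM Ub-CHOP2 plus 25nM reporter substrate added, fluorescence (Ex485/Em531) read after 60min.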
USP1 inh: USP1/UAF1 (human) deubiquitinase inhibition; O94782; recombinant USP1/UAF1, Ub-Rhodamine cleavage fluorescence; Potency, µM (titrated, usually from 57.1 µM), for inactives: at the highest dose activity change, negative = inhibition, actives largely listed as inhibitors; 0.23% of 390,000 active; note: potency is the fitted concentration of half-maximal effect; % is set by controls: 0 for no effect and ±100 for the full control effect; nearly all actives have a fitted effect of over 60% in size
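Step one: compound is pinned into 1nM USP1/UAF1 in HEPES pH 7.8 buffer with TCEP. Step two: 15 min room-temperature incubation. Step three: Ub-Rho (150nM final) starts cleavage, tracked by fluorescence over six one-minute reads.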
ATXN2 expr inh: ATXN2 expression inhibition. HEK-293 ATXN2-luciferase reporter, luminescence, 24 h. Potency, µM (series often up to 57 µM), for the others: top-dose activity change, negative = inhibition, most hits filed as inhibitors. 0.72% of 360,000 active. AID 1745845; note: potency is the fitted concentration of half-maximal effect; % is set by controls: 0 for no effect and ±100 for the full control effect; nearly all actives have a fitted effect of over 55% in size
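ATXN2-luciferase reporter cells (luciferase flanked by upstream and downstream ATXN2 gene portions) were treated 24 h at 37 °C with compounds at up to 57 uM. SteadyGlo luminescence gave expression; GF-AFC fluorescence gave viability.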
IL-1B inflam inh: blocks inflammasome-driven IL-1 beta release; THP-1 LPS/ATP IL-1B secretion, AlphaLISA, 16 h; hits give low values; activity change, % at 57.5 µM; 4.7% of 360,000 active; in the data active = activity change below about -50%; inconclusive = mostly about -30% to -49%; note: % is set by controls: 0 for no effect and ±100 for the full control effect
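THP-1 cells pretreated 1 hr with compounds (up to 57.5 uM final), then stimulated with LPS (250 ng/mL final) plus ATP (1.25 mM final); secreted IL-1B measured by AlphaLISA after 16 hr, decreased signal indicating inhibition.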
An asterisk follows results filed as active; i = inactive; ? = inconclusive; . = no result given; [ ] = dose if it differs, or a comment. Unless noted, calls come from the whole dose curve; as a rule, active = well fitted curve in the direction sought with a large enough effect; inconclusive = small, poorly fitted or top-dose-only effect, or another doubt; inactive = no such curve, though single readings can be large; an effect the other way counts as inactive or inconclusive.

SMILES | S2 tox | USP2a inh | USP1 inh | ATXN2 expr inh | IL-1B inflam inh
O=C(N/N=C\c1c(O)ccc2ccccc12)c1ccc(S(=O)(=O)N2CCCCC2)cc1 | . | 3.5% | ? | 0.532µM* | 98.5
O=C(O)c1ccc(/C=N\Nc2ccc(S(=O)(=O)N3CCOCC3)cc2[N+](=O)[O-])cc1 | i | -0.2% | -21.0% | 13.2% | 2.9
COc1ccccc1N(CC(O)COc1c(C)cc(C)cc1C)S(=O)(=O)c1ccccc1 (centres undefined) | ? | 1.9% | ? | -17.2% | -56.3*
Cc1ccc([C@H]2C[C@H](O)[C@@H](n3cc(C4CC4)nn3)CN2C(=O)c2cccs2)cc1 | ? | . | -18.5% | -2.4% | -5.8
Cc1ccc2c(c1)CO[C@]21O[C@H](CCO)C[C@H](O)[C@H]1O | i | . | -26.8% | 3.8% | 21.4
N=c1sccn1CC(=O)Nc1ccccc1Sc1ccccc1 | i | -0.6% | -0.6% | -11.8%[11.3 µM] | -54.8*
CS(=O)(=O)c1ccc(-c2cn3ccccc3n2)cc1 | i | . | . | 22.6% | .
Cc1cc(N2CCOCC2)n2nc(-c3cccc(F)c3)cc2n1 | i | 1.1% | -12.6% | -22.7% | 29.8
O=c1[nH]c(/C=C/c2ccccn2)nc2ccccc12 | ? | -9.4% | -17.8% | . | -81.4*
Cc1cc(C)n(-c2ccc(C(=O)Nc3ccc4c(c3)OCO4)cc2)n1 | i | -1.7% | -21.6% | 25.7% | -54.5*
Cc1ccc(S(=O)(=O)N2CCc3ccccc3CC2)cc1 | i | . | -6.0% | ? | -85.4*
CC(C)C[C@H](NC(=O)c1[nH]cnc1C(=O)N[C@H](C)c1ccccc1)C(=O)OC(C)(C)C | . | -6.5% | ? | ? | -54.5*
COCC(=O)Nc1cc(C(=O)N2CC3CCC2C3)c2c(c1)nc(-c1ccncc1)n2C (centres undefined) | i | . | . | . | .
O=C(NNCc1ccc(O)cc1)c1ccccc1Cl | i | -0.1% | -6.4% | . | 6.8
COc1ccc(-c2csc(N3CCN(c4cc(C)nc5ccccc45)CC3)n2)cc1OC | 10µM* | -1.7% | -12.2% | ? | -100.7*
COc1cc(OC)c(OC)cc1/C=N/N(C)c1ccccc1 | i | 1.0% | -18.4% | 0.6% | -62.5*
COc1cc(=O)n2c(c1C(=O)NCc1ccsc1)CCN(Cc1nc3ccccc3[nH]1)CC2 | i | . | . | . | .
CCc1nc2c(OCc3ccc(Cl)cc3Cl)cccn2c1N(C)C(=O)CC(C)C | i | . | . | ? | -52.7*
C#CCOCCOCCOCCNc1nc(N2CCN(C(=O)CCCCCCCCCCNC(=O)[C@H](CCCCN)n3cc(CCCC(=O)O)nn3)CC2)nc(N2CCN(C(=O)CCCCCCCCCCNC(=O)[C@H](CCCCN)n3cc(CCCC(=O)O)nn3)CC2)n1 | i | -3.5% | 13.1% | -30.3% | -3.5
CCOC(=O)c1ccc(N2C(=O)c3n[nH]c(-c4ccco4)c3C2c2cccc([N+](=O)[O-])c2)cc1 (centres undefined) | i | 1.0% | -14.6% | -0.9% | -82.7*
C[C@H](CO)N1C[C@H](C)[C@@H](CN(C)S(=O)(=O)c2cn(C)cn2)Oc2c(NC(=O)Nc3ccc4c(c3)OCO4)cccc2C1=O | i | 4.2% | -18.5% | 6.5% | -8.6
CCOC(=O)c1c(N)c2cc([N+](=O)[O-])ccc2n1C | i | 5.6% | -13.4% | . | -17.5
CC(C)C(N)c1csc(NC(=O)Nc2ccc(OC(F)(F)F)cc2)n1 (centres undefined) | 20µM* | . | . | ? | -70.4*
CC(=O)Nc1cc(-c2cccc(C(=O)NCCN(C)C)c2)cn2c(-c3ccccc3)cnc12 | i | . | . | ? | -53.4*
O=C(Cc1ccc(S(=O)(=O)N2CCOCC2)s1)Nc1cc(C(F)(F)F)ccc1N1CCCC1 | i | 0.5% | -5.6% | -30.1% | -8.1
CCc1nn(C(CC)C(=O)NCc2ccc(F)cc2)c(=O)c2cc3occc3n12 (centres undefined) | ? | . | -16.8% | -1.4% | .
COc1ccccc1N1CCN(C2=Nc3cccc4cccc2c34)CC1 | ? | 1.5% | -9.4% | 29.2%[11.3 µM] | -56.2*
CCN1CCN(CCCNC(=O)c2cc3cc4ccc(OC)cc4nc3o2)CC1 | i | 1.4% | -14.0% | -19.7% | -84.9*
COc1ccc(-c2nnc(N3CCC(C)CC3)c3ccccc23)cc1 | i | 0.5% | -14.9% | -7.5% | 2.6
O=C1NC(Cc2c[nH]c3ccccc23)C(=O)N1Cc1cccc2ccccc12 (centres undefined) | i | 2.3% | -6.9% | -30.2% | -100.8*
